The results in this text go back to paper PMC7862700, “An all-to-all approach to the identification of sequence-specific readers for epigenetic DNA modifications on cytosine”.

Experiment in all cases: DAPPL (digital affinity profiling via proximity ligation, sequencing); 10 mM Tris-HCl pH 7.5, 50 mM NaCl, 1 mM DTT, 4% glycerol, room temperature, 30 min; GST-TFs on glutathione beads, 16-mer random dsDNA library, 0.1% formaldehyde crosslink after washing; high values mean tight binding
What all share (conditions): protein: recombinant; tags: N-terminal GST; dsDNA, one strand shown

One assay addresses T1, FLI1 (Homo sapiens, UniProt Q01543 1-452).
T1 sequence: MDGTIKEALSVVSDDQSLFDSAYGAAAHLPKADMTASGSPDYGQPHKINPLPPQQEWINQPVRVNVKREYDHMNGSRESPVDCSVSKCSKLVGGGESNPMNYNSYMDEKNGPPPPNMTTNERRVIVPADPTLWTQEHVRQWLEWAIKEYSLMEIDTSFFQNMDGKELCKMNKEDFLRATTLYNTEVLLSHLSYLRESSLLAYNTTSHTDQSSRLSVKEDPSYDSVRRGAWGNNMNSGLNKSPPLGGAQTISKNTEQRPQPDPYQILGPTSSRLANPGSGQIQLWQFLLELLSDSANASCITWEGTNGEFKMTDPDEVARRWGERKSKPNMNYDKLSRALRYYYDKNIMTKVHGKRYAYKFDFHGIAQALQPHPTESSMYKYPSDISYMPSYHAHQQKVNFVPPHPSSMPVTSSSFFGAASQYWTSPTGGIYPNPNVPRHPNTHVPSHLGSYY
In a few lines: (§1)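 Beads coated with glutathione captured GST-fused human transcription factors that had been expressed in yeast, and the factors were then given DNA barcodes and pooled with a tag-only sample. The pools were incubated with 200 nmole of a random double-stranded 16-mer DNA library in Tris/NaCl/DTT/glycerol buffer for 30 min at room temperature, washed, crosslinked with 0.1% formaldehyde and proximity-ligated with BsaI/T4 ligase at 37 °C for 1 h. PCR amplification and Illumina NextSeq500 sequencing came last. Binding signal is each hexamer's read frequency for a factor divided by its frequency for the tag-only sample.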

For another assay, the target named is T2, GABPA (Homo sapiens, UniProt Q06546 1-454).
T2 sequence: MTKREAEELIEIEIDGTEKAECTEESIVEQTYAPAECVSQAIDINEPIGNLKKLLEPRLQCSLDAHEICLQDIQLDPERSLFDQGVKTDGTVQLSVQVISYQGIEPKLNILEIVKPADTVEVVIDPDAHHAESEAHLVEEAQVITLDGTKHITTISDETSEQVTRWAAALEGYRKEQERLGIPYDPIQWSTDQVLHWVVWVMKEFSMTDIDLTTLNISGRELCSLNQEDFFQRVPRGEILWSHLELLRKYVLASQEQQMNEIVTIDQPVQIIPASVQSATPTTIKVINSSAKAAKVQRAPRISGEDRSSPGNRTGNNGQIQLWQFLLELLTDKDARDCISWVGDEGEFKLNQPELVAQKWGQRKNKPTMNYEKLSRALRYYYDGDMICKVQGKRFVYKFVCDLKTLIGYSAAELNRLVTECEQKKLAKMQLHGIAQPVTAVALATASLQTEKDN
In a few lines: as §1

Another assay has as its target T3, ERG (Homo sapiens, UniProt P11308 1-479).
T3 sequence: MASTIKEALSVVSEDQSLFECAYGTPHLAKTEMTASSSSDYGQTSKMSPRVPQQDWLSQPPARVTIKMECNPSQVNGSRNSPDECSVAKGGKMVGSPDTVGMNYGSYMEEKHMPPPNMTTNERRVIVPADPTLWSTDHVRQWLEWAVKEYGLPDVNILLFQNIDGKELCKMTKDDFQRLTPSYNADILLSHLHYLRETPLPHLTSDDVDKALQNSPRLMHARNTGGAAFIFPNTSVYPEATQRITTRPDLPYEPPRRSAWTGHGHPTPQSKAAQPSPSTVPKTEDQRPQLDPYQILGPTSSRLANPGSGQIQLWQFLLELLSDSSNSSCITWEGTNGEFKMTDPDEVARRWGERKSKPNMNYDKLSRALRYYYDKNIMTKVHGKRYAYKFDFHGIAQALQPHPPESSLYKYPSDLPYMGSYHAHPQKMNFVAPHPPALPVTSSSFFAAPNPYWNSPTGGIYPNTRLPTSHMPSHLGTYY
In a few lines: as §1

Another assay addresses SPIB (Homo sapiens, UniProt Q01892 1-262). In a few lines:
as §1

The target in the next assay is T4, FEV (Homo sapiens, UniProt Q99581 1-238).
T4 sequence: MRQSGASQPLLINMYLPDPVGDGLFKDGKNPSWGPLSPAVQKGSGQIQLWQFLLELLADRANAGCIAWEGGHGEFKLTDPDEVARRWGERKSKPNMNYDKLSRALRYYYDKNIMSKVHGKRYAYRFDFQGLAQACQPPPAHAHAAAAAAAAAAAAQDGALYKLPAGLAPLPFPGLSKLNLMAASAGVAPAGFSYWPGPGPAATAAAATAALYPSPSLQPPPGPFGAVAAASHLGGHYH
In a few lines:
as §1

A further assay deals with ETV5 (Homo sapiens, UniProt P41161 1-510). In a few lines: as §1
Sequence of ETV5 (P41161 whole entry): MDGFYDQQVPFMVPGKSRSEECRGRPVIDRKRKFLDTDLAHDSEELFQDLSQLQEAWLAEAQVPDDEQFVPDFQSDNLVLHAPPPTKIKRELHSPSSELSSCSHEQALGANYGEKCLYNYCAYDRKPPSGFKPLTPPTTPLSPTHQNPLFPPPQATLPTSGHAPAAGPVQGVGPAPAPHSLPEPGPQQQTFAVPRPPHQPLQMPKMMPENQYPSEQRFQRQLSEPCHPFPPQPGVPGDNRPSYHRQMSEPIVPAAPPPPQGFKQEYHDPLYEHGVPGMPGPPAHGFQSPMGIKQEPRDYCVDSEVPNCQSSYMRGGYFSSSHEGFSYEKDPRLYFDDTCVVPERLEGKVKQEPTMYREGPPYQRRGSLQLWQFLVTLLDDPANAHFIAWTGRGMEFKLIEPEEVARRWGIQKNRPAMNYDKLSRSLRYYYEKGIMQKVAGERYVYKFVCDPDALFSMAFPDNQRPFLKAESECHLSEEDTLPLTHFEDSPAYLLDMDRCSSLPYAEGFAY
The target of a further assay is T5, SPIC (Homo sapiens, UniProt Q8N5J4 1-248).
T5 sequence: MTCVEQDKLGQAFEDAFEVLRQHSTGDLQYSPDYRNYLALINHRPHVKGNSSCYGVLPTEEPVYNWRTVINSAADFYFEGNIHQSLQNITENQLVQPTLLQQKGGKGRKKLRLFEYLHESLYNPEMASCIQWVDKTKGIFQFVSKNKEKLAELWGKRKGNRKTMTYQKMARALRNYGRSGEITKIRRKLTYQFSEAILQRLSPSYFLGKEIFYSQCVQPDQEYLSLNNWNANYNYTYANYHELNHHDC
In a few lines: as §1

For another assay, the target named is ELF4 (Homo sapiens, UniProt Q99607 1-663). In a few lines: as §1
Sequence of ELF4 (Q99607 whole entry): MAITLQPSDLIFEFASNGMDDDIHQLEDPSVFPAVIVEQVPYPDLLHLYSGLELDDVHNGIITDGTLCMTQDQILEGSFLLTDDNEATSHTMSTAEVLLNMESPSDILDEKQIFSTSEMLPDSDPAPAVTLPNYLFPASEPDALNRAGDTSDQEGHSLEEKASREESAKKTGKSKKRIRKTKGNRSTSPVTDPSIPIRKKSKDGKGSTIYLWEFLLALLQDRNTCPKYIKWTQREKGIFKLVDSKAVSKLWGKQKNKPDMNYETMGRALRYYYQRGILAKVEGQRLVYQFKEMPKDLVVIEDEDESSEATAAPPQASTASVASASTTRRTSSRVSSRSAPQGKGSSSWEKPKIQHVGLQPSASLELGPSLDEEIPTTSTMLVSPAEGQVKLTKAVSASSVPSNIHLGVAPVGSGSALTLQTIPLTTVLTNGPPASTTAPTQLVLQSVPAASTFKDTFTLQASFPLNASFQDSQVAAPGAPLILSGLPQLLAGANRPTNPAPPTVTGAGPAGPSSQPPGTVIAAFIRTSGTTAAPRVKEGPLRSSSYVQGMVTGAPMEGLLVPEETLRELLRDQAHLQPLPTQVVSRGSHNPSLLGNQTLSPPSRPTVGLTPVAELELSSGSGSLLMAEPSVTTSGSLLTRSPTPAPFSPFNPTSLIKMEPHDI
The target of the next assay is T6, ETV3 (Homo sapiens, UniProt P41162-2 1-143).
T6 sequence: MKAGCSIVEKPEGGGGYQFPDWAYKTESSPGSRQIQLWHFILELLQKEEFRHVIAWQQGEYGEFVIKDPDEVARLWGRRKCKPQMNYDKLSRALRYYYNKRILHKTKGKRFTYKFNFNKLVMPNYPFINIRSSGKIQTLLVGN
In a few lines: as §1

Another assay deals with T7, ELK1 (Homo sapiens, UniProt P19419 1-428).
T7 sequence: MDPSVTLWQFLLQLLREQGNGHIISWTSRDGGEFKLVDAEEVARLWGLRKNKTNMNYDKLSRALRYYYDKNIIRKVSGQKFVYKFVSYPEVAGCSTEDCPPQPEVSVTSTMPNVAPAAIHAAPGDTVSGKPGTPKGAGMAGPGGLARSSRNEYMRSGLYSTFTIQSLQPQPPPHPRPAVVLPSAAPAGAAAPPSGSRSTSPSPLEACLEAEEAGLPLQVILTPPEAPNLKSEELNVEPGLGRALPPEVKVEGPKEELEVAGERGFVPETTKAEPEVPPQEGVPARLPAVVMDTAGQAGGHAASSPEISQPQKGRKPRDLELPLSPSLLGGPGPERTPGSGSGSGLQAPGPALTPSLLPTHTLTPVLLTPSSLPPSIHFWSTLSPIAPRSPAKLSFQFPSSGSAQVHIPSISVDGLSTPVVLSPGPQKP
In a few lines: as §1

The next assay has as its target ELF1 (Homo sapiens, UniProt P32519 1-619). In a few lines: as §1
In a further assay the target is T8, EHF (Homo sapiens, UniProt Q9NZC4 1-300).
T8 sequence: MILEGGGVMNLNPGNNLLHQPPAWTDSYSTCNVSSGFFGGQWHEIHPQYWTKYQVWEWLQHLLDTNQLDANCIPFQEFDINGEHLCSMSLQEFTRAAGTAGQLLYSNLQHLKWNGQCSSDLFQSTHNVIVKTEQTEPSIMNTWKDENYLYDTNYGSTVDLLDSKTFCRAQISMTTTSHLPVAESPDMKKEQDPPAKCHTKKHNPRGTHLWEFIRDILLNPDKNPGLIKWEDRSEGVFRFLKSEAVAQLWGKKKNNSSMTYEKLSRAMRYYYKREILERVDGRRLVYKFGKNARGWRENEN
In a few lines: as §1

The target of the next assay is SPI1 (Homo sapiens, UniProt P17947 1-270). In a few lines: as §1
For a further assay, the target named is T9, ELK3 (Homo sapiens, UniProt P41970 1-407).
T9 sequence: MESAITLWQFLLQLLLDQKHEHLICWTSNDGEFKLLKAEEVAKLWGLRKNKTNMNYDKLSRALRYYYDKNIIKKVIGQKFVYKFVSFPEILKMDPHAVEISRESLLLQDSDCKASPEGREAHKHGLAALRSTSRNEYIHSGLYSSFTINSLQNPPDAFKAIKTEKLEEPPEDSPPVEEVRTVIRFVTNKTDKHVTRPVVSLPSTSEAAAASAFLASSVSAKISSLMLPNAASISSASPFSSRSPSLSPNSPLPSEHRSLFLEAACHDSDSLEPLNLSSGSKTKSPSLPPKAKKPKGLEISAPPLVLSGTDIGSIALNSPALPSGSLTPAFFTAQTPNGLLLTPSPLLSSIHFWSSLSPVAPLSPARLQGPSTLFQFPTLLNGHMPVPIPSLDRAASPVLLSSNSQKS
In a few lines: as §1

A further assay addresses ETV1 (Homo sapiens, UniProt P50549 1-477). In a few lines: as §1
In another assay the target is T10, ERF (Homo sapiens, UniProt P50548 1-548).
T10 sequence: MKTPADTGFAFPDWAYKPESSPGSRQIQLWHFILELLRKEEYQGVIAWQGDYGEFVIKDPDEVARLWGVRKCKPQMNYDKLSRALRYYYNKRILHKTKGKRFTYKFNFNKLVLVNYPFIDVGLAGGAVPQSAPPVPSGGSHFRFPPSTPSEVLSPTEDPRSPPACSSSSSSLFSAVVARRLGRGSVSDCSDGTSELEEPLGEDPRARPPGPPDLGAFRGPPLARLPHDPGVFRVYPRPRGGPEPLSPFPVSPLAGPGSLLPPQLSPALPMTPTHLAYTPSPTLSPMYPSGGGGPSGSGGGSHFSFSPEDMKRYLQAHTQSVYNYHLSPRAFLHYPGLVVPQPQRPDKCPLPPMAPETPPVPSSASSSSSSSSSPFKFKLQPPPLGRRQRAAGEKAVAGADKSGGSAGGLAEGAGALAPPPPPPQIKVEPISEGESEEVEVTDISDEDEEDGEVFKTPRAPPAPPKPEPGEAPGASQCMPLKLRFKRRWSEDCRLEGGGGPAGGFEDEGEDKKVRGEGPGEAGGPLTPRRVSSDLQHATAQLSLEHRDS
In a few lines:
as §1

The target in a further assay is T11, ELF5 (Homo sapiens, UniProt Q9UKW6-2 1-255).
T11 sequence: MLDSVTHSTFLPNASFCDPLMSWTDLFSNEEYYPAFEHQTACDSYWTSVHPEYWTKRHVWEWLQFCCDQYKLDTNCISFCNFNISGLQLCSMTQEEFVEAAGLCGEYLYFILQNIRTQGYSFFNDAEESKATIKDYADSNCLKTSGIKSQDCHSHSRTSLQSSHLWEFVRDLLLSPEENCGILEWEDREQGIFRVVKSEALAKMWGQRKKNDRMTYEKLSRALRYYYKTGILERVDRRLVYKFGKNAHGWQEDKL
In a few lines:
as §1

In a further assay the target is ETV6 (Homo sapiens, UniProt P41212 1-452). In a few lines:
as §1

Sequence of SPIB (Q01892 whole entry): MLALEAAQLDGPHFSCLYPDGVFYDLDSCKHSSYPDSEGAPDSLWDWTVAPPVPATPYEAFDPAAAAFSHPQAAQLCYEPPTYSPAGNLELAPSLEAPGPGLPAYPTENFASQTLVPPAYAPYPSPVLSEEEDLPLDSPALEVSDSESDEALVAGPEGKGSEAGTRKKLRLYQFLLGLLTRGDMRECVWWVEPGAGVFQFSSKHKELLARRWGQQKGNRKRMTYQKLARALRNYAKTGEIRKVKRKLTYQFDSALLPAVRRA
Sequence of ETV6 (P41212 whole entry): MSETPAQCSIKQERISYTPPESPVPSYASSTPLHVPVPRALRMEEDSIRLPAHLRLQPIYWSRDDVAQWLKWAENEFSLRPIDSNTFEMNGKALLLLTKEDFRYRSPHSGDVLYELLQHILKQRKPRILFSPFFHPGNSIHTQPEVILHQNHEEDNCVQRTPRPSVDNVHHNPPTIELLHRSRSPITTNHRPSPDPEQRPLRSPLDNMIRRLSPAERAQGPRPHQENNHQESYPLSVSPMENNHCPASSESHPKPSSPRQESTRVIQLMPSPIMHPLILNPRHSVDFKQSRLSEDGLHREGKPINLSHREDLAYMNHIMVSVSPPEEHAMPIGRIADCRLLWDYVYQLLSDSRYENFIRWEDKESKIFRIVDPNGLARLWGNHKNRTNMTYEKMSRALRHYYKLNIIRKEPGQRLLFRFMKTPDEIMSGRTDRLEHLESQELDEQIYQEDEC
Sequence of ELF1 (P32519 whole entry): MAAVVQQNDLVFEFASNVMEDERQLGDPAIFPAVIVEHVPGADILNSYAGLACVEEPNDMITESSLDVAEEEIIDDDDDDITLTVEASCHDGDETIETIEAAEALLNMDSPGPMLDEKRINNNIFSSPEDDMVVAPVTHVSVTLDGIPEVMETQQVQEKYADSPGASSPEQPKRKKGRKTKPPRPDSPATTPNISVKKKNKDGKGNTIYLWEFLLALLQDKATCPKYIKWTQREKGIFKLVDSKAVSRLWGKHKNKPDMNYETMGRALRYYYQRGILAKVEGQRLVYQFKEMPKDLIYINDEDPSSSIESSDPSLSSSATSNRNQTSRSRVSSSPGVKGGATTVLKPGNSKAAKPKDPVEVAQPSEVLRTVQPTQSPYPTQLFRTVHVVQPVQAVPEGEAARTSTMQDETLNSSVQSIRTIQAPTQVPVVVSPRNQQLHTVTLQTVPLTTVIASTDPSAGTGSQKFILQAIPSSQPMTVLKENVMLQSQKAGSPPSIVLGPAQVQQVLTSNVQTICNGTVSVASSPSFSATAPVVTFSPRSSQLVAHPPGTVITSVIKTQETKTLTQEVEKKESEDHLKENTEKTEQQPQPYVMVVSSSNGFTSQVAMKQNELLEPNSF
Sequence of ETV1 (P50549 whole entry): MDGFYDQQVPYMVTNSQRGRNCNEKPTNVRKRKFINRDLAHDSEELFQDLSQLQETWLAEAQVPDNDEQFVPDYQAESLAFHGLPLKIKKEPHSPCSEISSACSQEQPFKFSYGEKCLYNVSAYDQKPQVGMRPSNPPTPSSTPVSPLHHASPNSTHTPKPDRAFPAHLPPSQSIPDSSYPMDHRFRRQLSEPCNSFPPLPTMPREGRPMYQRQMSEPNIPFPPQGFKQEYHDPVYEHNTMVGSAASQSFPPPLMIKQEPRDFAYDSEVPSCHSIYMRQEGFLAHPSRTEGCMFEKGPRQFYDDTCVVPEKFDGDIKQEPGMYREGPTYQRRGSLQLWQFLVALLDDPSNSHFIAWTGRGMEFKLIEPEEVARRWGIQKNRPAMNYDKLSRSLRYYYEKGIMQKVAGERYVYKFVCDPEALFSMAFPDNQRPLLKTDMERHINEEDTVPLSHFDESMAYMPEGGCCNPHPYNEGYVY

For the sequence AGCTGT, the binding signal in the assay with FLI1 was 1.04 fold enrichment (6-mer frequency, TF over GST control); with GABPA, 1.05 fold enrichment (6-mer frequency, TF over GST control); in the assay with ERG it was 1.01 fold enrichment (6-mer frequency, TF over GST control); with SPIB it was 1.06 fold enrichment (6-mer frequency, TF over GST control); with FEV, 1.04 fold enrichment (6-mer frequency, TF over GST control); in the assay with ETV5, 1.02 fold enrichment (6-mer frequency, TF over GST control). Further, the binding signal with SPIC was 1.15 fold enrichment (6-mer frequency, TF over GST control); in the assay with ELF4 it was 1.02 fold enrichment (6-mer frequency, TF over GST control); with ETV3, 1.07 fold enrichment (6-mer frequency, TF over GST control).

As for CCCCGT, the binding signal with FLI1 is 1.05 fold enrichment (6-mer frequency, TF over GST control); in the assay with ELK1, 1.08 fold enrichment (6-mer frequency, TF over GST control); with GABPA, 1.02 fold enrichment (6-mer frequency, TF over GST control); with ERG, 1.1 fold enrichment (6-mer frequency, TF over GST control); in the assay with ELF1, 1.06 fold enrichment (6-mer frequency, TF over GST control); with EHF, 1.13 fold enrichment (6-mer frequency, TF over GST control). The binding signal was 1.1 fold enrichment (6-mer frequency, TF over GST control) in the assay with SPI1; 1.09 fold enrichment (6-mer frequency, TF over GST control) with ELK3; 1.01 fold enrichment (6-mer frequency, TF over GST control) with FEV; 1.03 fold enrichment (6-mer frequency, TF over GST control) with ETV5; 1.05 fold enrichment (6-mer frequency, TF over GST control) in the assay with SPIC; 1.07 fold enrichment (6-mer frequency, TF over GST control) with ELF4. Also, the binding signal in the assay with ETV1 was 1 fold enrichment (6-mer frequency, TF over GST control); with ERF it was 1.13 fold enrichment (6-mer frequency, TF over GST control); in the assay with ELF5 it was 1.06 fold enrichment (6-mer frequency, TF over GST control); with ETV3, 1.06 fold enrichment (6-mer frequency, TF over GST control); with ETV6, 1.08 fold enrichment (6-mer frequency, TF over GST control).
